The source of these data is article PMC7862700, “An all-to-all approach to the identification of sequence-specific readers for epigenetic DNA modifications on cytosine”.

Holding throughout (assay): DAPPL (digital affinity profiling via proximity ligation, sequencing); 10 mM Tris-HCl pH 7.5, 50 mM NaCl, 1 mM DTT, 4% glycerol, room temperature, 30 min; GST-TFs on glutathione beads, 16-mer random dsDNA library, 0.1% formaldehyde crosslink after washing; high values mean tight binding
One assay addresses T1, FEV (Homo sapiens, UniProt Q99581 1-238).
T1 sequence: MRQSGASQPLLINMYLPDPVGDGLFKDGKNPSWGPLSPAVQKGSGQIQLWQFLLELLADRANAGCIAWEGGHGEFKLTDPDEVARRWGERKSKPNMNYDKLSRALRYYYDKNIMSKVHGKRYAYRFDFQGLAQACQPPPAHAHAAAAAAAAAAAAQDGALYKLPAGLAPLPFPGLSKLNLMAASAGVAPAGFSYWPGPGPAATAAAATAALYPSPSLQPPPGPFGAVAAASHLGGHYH
Particulars: protein: recombinant; tags: N-terminal GST; dsDNA, one strand shown. Summed up:
(§1)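 Yeast served to express human transcription factors as GST fusions, which were then captured on glutathione beads and labelled with DNA barcodes. Pooled with a tag-only sample, they were incubated with 200 nmole of a 16-mer random double-stranded DNA library for 30 min at room temperature in Tris/NaCl/DTT/glycerol buffer, washed, crosslinked with 0.1% formaldehyde, ligated by proximity, amplified by PCR and sequenced. Dividing each hexamer's read frequency for a factor by its frequency for the tag-only sample gives the binding signal.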

In the next assay the target is ETV5 (Homo sapiens, UniProt P41161 1-510). The conditions noted are these: protein: recombinant; tags: N-terminal GST; dsDNA, one strand shown. Summed up: as §1
Sequence of ETV5 (P41161 whole entry): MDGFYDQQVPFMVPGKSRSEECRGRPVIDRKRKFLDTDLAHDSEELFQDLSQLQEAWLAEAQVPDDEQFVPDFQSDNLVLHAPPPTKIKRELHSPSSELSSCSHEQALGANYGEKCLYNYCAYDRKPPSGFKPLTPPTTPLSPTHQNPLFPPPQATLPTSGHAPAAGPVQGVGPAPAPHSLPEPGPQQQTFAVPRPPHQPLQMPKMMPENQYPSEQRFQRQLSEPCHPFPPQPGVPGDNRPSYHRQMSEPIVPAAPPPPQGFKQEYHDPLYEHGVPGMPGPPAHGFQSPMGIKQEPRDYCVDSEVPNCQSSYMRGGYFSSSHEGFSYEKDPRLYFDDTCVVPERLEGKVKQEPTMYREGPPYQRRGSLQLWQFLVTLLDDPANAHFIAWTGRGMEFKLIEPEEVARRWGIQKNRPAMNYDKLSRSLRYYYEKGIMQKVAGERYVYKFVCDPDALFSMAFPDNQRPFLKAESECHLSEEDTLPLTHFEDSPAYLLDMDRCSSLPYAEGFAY
The target of another assay is HSF1 (Homo sapiens, UniProt Q00613 1-529). Particulars: protein: recombinant; tags: N-terminal GST; chain copies: 3; dsDNA, one strand shown. The method in brief: as §1
Sequence of HSF1 (Q00613 whole entry): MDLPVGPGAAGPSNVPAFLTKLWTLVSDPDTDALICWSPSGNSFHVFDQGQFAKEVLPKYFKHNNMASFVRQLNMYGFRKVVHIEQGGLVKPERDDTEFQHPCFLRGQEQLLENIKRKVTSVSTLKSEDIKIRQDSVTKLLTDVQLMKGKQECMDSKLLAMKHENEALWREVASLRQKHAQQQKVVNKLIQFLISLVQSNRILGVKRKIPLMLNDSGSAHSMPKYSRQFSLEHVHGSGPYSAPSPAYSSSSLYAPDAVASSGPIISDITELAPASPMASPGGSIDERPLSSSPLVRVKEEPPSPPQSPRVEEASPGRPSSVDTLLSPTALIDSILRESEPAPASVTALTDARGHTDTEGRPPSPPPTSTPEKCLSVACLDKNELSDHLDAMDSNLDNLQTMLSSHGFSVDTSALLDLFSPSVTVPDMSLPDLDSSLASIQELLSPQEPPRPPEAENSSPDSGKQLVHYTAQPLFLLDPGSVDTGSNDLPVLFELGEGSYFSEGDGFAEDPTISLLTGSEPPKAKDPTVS
A further assay deals with T2, SPIC (Homo sapiens, UniProt Q8N5J4 1-248).
T2 sequence: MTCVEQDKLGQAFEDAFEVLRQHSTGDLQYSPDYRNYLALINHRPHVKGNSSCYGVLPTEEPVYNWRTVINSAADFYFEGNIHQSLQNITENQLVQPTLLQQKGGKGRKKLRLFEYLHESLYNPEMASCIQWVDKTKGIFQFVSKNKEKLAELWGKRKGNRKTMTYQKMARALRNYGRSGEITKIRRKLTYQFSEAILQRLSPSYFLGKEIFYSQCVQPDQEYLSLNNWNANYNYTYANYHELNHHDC
Particulars: protein: recombinant; tags: N-terminal GST; dsDNA, one strand shown. Summed up: as §1

The next assay addresses ELF4 (Homo sapiens, UniProt Q99607 1-663). The conditions noted are these: protein: recombinant; tags: N-terminal GST; dsDNA, one strand shown. Summed up:
as §1

For the next assay, the target named is T3, ELK4 (Homo sapiens, UniProt P28324-2 1-405).
T3 sequence: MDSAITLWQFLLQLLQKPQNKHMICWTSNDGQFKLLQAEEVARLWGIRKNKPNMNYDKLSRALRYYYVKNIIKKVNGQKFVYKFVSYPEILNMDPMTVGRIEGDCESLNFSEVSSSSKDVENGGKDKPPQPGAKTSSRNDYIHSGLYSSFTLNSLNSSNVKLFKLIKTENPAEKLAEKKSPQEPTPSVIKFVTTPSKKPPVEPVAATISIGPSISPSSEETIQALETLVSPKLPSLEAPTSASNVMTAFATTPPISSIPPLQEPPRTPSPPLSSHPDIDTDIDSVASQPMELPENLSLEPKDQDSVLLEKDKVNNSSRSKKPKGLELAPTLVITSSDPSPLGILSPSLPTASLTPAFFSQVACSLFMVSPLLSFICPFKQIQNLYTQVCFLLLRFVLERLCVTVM
The conditions noted are these: protein: recombinant; tags: N-terminal GST; dsDNA, one strand shown. The method in brief:
as §1

A further assay has as its target T4, ETV2 (Homo sapiens, UniProt O00321 1-342).
T4 sequence: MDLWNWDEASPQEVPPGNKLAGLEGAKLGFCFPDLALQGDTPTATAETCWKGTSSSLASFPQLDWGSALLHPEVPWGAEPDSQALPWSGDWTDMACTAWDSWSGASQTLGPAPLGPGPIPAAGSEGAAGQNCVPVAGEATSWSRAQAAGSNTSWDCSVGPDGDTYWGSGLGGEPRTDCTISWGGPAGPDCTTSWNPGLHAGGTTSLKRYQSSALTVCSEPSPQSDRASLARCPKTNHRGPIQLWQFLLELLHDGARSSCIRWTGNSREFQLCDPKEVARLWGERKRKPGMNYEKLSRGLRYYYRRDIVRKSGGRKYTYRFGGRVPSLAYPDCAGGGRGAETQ
Particulars: protein: recombinant; tags: N-terminal GST; dsDNA, one strand shown. The method in brief: as §1

A further assay has as its target T5, ELF3 (Homo sapiens, UniProt P78545 1-371).
T5 sequence: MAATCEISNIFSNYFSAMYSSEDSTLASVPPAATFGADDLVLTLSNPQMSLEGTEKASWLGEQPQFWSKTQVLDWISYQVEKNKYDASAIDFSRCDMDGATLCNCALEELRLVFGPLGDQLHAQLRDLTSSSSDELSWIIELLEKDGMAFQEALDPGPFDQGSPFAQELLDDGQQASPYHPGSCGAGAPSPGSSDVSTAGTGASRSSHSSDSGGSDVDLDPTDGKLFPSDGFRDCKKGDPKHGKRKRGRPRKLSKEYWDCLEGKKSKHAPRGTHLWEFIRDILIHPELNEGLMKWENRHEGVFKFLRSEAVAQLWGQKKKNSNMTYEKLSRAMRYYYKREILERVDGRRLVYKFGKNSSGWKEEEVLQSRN
Particulars: protein: recombinant; tags: N-terminal GST; dsDNA, one strand shown. The method in brief:
as §1

For a further assay, the target named is CRX (Homo sapiens, UniProt O43186 1-299). Particulars: protein: recombinant; tags: N-terminal GST; dsDNA, one strand shown. Summed up: as §1
Sequence of CRX (O43186 whole entry): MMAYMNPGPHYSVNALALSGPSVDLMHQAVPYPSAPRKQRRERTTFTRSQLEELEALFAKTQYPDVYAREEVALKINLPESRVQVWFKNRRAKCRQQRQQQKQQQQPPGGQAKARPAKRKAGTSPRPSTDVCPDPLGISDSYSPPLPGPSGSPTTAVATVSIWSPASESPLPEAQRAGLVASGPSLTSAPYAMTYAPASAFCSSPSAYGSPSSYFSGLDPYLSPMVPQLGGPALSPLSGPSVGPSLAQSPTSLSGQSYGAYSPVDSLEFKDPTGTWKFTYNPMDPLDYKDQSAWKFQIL
The target in another assay is ETV1 (Homo sapiens, UniProt P50549 1-477). Particulars: protein: recombinant; tags: N-terminal GST; dsDNA, one strand shown. Summed up: as §1
Sequence of ETV1 (P50549 whole entry): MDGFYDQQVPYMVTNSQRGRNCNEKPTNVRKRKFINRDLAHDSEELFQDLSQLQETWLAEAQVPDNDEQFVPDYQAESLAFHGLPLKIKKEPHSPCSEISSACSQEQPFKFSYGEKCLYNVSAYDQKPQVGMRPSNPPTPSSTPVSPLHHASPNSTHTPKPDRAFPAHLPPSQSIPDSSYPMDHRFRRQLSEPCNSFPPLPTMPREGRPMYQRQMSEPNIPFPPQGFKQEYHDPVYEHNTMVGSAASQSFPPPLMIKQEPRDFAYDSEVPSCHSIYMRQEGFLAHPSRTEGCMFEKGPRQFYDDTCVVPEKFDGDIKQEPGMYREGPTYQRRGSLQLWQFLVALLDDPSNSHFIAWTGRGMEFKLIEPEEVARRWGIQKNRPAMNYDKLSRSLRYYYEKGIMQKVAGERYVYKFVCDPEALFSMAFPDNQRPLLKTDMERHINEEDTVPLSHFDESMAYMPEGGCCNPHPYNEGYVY
The next assay addresses T6, ERF (Homo sapiens, UniProt P50548 1-548).
T6 sequence: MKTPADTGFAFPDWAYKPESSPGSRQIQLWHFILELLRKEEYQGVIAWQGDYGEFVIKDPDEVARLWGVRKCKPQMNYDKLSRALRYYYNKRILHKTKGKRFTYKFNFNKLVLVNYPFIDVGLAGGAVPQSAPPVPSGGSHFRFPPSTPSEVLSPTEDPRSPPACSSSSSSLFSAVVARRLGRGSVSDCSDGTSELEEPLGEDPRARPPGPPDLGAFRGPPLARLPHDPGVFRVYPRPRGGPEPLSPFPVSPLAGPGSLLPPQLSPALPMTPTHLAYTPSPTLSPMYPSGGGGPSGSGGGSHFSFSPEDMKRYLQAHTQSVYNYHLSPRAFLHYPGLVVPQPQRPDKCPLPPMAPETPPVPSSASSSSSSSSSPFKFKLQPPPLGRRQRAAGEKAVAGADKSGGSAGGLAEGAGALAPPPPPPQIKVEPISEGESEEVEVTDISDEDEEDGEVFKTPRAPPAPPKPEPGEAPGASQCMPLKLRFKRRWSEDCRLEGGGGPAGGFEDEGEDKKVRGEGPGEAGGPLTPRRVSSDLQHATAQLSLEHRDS
The conditions noted are these: protein: recombinant; tags: N-terminal GST; dsDNA, one strand shown. Summed up: as §1

For another assay, the target named is T7, ETV3L (Homo sapiens, UniProt Q6ZN32 1-361).
T7 sequence: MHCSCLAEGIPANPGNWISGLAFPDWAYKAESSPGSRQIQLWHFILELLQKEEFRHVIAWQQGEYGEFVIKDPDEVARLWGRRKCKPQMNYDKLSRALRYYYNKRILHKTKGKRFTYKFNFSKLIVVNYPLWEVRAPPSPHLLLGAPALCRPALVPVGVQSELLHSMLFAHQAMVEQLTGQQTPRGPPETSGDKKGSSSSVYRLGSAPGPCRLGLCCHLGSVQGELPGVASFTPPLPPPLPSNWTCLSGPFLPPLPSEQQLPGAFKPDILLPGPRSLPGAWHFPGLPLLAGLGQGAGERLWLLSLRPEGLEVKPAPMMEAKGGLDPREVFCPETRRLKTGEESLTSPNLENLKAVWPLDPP
The conditions noted are these: protein: recombinant; tags: N-terminal GST; dsDNA, one strand shown. Summed up: as §1

The target in another assay is T8, ETS2 (Homo sapiens, UniProt P15036 1-469).
T8 sequence: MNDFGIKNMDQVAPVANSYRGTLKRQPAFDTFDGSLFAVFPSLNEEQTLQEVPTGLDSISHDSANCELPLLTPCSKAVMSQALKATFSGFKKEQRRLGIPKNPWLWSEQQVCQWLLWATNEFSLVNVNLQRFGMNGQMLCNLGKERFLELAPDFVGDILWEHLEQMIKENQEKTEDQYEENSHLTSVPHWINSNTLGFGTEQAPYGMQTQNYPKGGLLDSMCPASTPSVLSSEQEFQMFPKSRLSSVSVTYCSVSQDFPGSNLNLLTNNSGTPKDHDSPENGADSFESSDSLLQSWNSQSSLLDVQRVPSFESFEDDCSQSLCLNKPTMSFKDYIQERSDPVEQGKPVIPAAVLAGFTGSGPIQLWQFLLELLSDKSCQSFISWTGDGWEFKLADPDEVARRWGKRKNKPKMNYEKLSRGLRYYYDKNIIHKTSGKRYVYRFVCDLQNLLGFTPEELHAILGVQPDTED
The conditions noted are these: protein: recombinant; tags: N-terminal GST; dsDNA, one strand shown. Summed up: as §1

The next assay deals with T9, SPDEF (Homo sapiens, UniProt O95238 1-335).
T9 sequence: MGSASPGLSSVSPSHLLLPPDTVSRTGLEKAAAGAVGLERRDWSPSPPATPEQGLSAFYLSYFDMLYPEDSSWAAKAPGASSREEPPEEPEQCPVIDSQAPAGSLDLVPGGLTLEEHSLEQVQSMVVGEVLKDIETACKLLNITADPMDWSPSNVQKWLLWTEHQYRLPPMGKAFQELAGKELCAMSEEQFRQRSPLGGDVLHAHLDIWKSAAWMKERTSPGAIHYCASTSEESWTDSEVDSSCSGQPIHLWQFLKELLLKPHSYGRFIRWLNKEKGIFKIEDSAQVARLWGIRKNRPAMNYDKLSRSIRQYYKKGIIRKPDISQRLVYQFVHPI
Particulars: protein: recombinant; tags: N-terminal GST; dsDNA, one strand shown. Summed up:
as §1

A further assay deals with T10, ETV7 (Homo sapiens, UniProt Q9Y603 1-341).
T10 sequence: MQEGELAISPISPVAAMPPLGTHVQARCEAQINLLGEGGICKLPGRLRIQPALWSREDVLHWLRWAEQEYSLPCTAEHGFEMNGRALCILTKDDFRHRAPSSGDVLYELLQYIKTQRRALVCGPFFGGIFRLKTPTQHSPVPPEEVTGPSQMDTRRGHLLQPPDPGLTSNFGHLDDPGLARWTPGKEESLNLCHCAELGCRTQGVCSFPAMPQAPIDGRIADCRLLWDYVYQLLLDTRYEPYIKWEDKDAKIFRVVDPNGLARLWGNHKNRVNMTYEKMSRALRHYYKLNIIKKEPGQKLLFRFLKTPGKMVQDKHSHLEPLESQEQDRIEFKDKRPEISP
Particulars: protein: recombinant; tags: N-terminal GST; dsDNA, one strand shown. The method in brief: as §1

The target of the next assay is T11, ELF5 (Homo sapiens, UniProt Q9UKW6-2 1-255).
T11 sequence: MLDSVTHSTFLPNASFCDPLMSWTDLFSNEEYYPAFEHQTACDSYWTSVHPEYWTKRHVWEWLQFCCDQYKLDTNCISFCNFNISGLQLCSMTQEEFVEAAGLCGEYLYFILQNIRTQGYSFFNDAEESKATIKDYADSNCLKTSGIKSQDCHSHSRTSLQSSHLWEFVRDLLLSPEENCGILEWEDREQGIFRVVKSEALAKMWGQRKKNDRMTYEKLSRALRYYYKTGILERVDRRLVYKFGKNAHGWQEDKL
The conditions noted are these: protein: recombinant; tags: N-terminal GST; dsDNA, one strand shown. Summed up: as §1

For a further assay, the target named is T12, ETV3 (Homo sapiens, UniProt P41162-2 1-143).
T12 sequence: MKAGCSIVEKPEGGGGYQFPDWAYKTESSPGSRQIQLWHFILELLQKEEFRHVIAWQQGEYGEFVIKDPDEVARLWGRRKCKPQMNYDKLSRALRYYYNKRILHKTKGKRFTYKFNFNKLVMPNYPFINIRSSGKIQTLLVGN
The conditions noted are these: protein: recombinant; tags: N-terminal GST; dsDNA, one strand shown. The method in brief:
as §1

Another assay addresses ETV6 (Homo sapiens, UniProt P41212 1-452). The conditions noted are these: protein: recombinant; tags: N-terminal GST; dsDNA, one strand shown. Summed up:
as §1

Sequence of ETV6 (P41212 whole entry): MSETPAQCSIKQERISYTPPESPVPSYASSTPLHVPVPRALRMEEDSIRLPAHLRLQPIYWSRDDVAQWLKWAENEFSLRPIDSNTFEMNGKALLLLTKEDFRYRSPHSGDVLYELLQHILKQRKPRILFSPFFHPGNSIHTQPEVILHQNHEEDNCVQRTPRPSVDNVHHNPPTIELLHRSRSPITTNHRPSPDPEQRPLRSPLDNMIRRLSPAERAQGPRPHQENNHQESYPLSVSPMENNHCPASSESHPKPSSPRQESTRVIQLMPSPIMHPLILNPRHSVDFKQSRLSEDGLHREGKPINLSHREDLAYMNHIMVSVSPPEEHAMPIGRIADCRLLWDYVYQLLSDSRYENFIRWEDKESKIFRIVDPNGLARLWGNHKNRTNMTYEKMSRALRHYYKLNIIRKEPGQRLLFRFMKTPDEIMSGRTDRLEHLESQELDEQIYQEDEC
Sequence of ELF4 (Q99607 whole entry): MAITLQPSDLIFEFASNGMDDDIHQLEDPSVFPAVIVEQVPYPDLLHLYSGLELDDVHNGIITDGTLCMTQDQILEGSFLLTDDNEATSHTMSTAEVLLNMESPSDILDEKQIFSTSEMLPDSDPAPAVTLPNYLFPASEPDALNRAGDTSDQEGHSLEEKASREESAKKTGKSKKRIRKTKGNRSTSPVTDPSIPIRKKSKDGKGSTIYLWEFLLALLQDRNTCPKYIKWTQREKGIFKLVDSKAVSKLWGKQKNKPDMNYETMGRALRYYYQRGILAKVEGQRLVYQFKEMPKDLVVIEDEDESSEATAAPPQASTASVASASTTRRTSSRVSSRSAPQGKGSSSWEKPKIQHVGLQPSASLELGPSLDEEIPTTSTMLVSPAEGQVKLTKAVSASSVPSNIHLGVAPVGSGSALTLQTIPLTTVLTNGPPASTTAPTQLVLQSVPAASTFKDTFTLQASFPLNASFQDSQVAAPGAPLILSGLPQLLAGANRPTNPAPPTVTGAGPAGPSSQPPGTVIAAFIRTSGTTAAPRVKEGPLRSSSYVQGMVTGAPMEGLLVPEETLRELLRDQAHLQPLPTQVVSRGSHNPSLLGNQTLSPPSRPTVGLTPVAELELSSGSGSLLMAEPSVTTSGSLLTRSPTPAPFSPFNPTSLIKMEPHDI

As to TTCAGC, the binding signal in the assay with FEV is 1.25 fold enrichment (6-mer frequency, TF over GST control); with ETV5 it was 1.22 fold enrichment (6-mer frequency, TF over GST control); with HSF1, 1.04 fold enrichment (6-mer frequency, TF over GST control); with SPIC, 1.16 fold enrichment (6-mer frequency, TF over GST control); with ELF4, 1.28 fold enrichment (6-mer frequency, TF over GST control); in the assay with ELK4, 1.23 fold enrichment (6-mer frequency, TF over GST control). Besides, the binding signal is 1.14 fold enrichment (6-mer frequency, TF over GST control) with ETV2; 1.27 fold enrichment (6-mer frequency, TF over GST control) with ELF3; 1.19 fold enrichment (6-mer frequency, TF over GST control) with CRX; 1.3 fold enrichment (6-mer frequency, TF over GST control) with ETV1; 1.14 fold enrichment (6-mer frequency, TF over GST control) in the assay with ERF; 1.21 fold enrichment (6-mer frequency, TF over GST control) with ETV3L. The binding signal with ETS2 was 1.27 fold enrichment (6-mer frequency, TF over GST control); in the assay with SPDEF, 1.12 fold enrichment (6-mer frequency, TF over GST control); with ETV7 it was 1.27 fold enrichment (6-mer frequency, TF over GST control); with ELF5 it was 1.16 fold enrichment (6-mer frequency, TF over GST control); with ETV3, 1.32 fold enrichment (6-mer frequency, TF over GST control); with ETV6, 1.2 fold enrichment (6-mer frequency, TF over GST control).
